Screening results from PubChem.
Most compounds without a hit are left out; they make up all but 19% or so of the library.
HT1080NT lethal = kills 2HG-producing HT-1080-NT fibrosarcoma cells | HT-1080-NT fibrosarcoma viability, CellTiter-Glo ATP luminescence, 48 h | Potency, µM (highest dose often 46.1 µM), for the others: at the highest dose activity, negative = less viability, most hits filed as cytotoxic | 360,000 tested, 1.6% active | AID 686970;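 also: NT is the 2HG producing partner of a matched IDH1 knockdown line; 0% = DMSO-treated cells and -100% = media-only wells without cells; nearly all actives have a fitted effect of over 55% in size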
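Toxicity toward the 2HG-producing NT line was scored as %Activity, normalised to DMSO and no-cell wells, from CellTiter-Glo luminescence after 48 hours' treatment.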
HT1080 IDH1KD tx = kills HT-1080 cells with IDH1 knockdown. Potency, µM (series often up to 46.1 µM), for inactives: top-dose activity, negative = toxicity, usual class: cytotoxic. HT-1080 IDH1 knockdown viability, ATP luminescence, 48 h. 360,000 tested, 2% active;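 also: 0% = DMSO wells and -100% = cell-free medium wells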
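HT-1080-IDH1KD cells (IDH1 knocked down), 750/well in RPMI with 5% FBS, treated with compound 48 h at 37 degrees C. Viability by CellTiter-Glo luminescence, normalised to DMSO and no-cell wells; concentration-response curves classed.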
TDP1 cell CPT = growth inhibition of DT40 Tdp1-/-;hTDP1 cells with camptothecin (screen for TDP1 inhibitors). chicken DT40 Tdp1-/-;hTDP1 cells + 20 nM CPT, ATP luminescence, 48 h. Potency, µM (titrated, usually from 46.2 µM), for the others: at the highest dose activity change, negative = growth inhibition, usual class: inhibitors. 420,000 tested, 12% active; also: nearly all actives have a fitted effect of over 55% in size
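Chicken DT40 Tdp1-/- cells complemented with human TDP1, 400 cells/well, exposed to compounds plus 20 nM camptothecin for at least 48 h at 37 C; viability read as ATP content by CellTiter-Glo luminescence.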
DT40 TDP1 no CPT = qHTS for Inhibitors of human tyrosyl-DNA phosphodiesterase 1 (TDP1): qHTS in cells in absence of CPT. 420,000 tested, 15% active. DT40 Tdp1-/- hTDP1 cells, no CPT, ATP luminescence, 48 h. Potency, µM (top dose mostly 46.2 µM), for inactives: top-dose activity change, negative = growth inhibition, usual class: inhibitors; also: nearly all actives have a fitted effect of over 55% in size
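No-CPT arm: Tdp1-/-;hTDP1 DT40 cells (400/well) plus compounds, incubated ≥48 hr at 37 °C. Readout CellTiter-Glo luminescence.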
KB-3-1 tox = KB-3-1 parental cell cytotoxicity | KB-3-1 viability, CellTiter-Glo ATP luminescence, 72 h | Potency, µM (series often up to 46.1 µM), most hits filed as cytotoxic | 400,000 tested, 1.4% active | AID 1347075; also: nearly all actives have a fitted effect of over 60% in size
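Screening of KB-3-1 cells (DMEM, 10% FBS, phenol-red free) ran from lowest to highest compound concentration; after 72 h at 37 °C viability was read luminescently and curves fitted.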
KB-V1 MDR tox = KB-V1 MDR subline cytotoxicity. AID 1347076. Potency, µM (top dose mostly 46.1 µM), most hits filed as cytotoxic. KB-V1 MDR cells viability, CellTiter-Glo, 72 h. 400,000 tested, 3.4% active; also: nearly all actives have a fitted effect of over 60% in size
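Compound-treated KB-V1 multidrug-resistant cells, 72 h, 37 degrees C; viability by CellTiter-Glo. Fitted qHTS curves give the values.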
An asterisk follows results filed as active; i = inactive; ? = inconclusive; nt = no result given; [ ] = dose if it differs, or a comment. Calls follow the shape of the dose curve; as a rule, active = well fitted curve in the direction sought with a large enough effect; inconclusive = small, poorly fitted or top-dose-only effect, or another doubt; inactive = no such curve, though single readings can be large; an effect the other way counts as inactive or inconclusive. Unless noted, % is scaled to controls: 0 for no effect and ±100 for the full control effect; potency is read from the fitted curve at half-maximal effect.

SMILES	HT1080NT lethal	HT1080 IDH1KD tx	TDP1 cell CPT	DT40 TDP1 no CPT	KB-3-1 tox	KB-V1 MDR tox
Cc1ccc(N(CC(=O)NCCSCc2ccco2)S(=O)(=O)c2ccc(C)cc2)cc1	-5%	-20%	-15%	?	i	?
COc1cccc(NC(=O)C2(C)CCN2Cc2ccc(SC)cc2)c1 (configuration not stated)	1%	0%	?	?	i	i
CN(CCCCCCCCCCN(C)C(=O)Oc1cccc([N+](C)(C)C)c1)C(=O)Oc1cccc([N+](C)(C)C)c1	-11%	-28%	2.3µM*	0.82µM*	i	i
COC(=O)c1ccc(=O)n(CC(=O)c2ccc(Cl)cc2)c1	4%	1%	-1%	-3%	i	i
CCc1ccc([C@H]2C(C(=O)O)=C[C@@H](CC3CCCC3)N2S(=O)(=O)c2ccc(C)cc2)cc1	-10%	-2%	?	-13%	i	i
Cc1ccccc1CNC(=O)c1cnc2sc(N3CCC(C)CC3)nn2c1=O	nt	nt	-23%	-27%	i	i
O=C(COc1ccc(Cl)cc1)Nc1ccc(C(=O)NCc2cccnc2)cc1	?	?	12µM*	9.2µM*	?	?
CCOC(=O)c1c(NC(=O)CSc2ncnc3ccccc23)sc(C(C)=O)c1C	-4%	2%	8.2µM*	9.2µM*	i	?
Cc1cccc(-c2cc(C(=O)Nc3ccc4c(c3)OCCO4)c3ccccc3n2)c1	-19%	4%[9.24 µM]	29µM*	13µM*	i	?
O=C(Nc1ccc(Cl)cn1)c1ccc([N+](=O)[O-])o1	23µM*	21µM*	2.3µM*	15µM*	i	?
O=C(NCCOc1ccccc1)C(=O)c1c[nH]c2ccccc12	8%	12%	-6%	-1%	i	i
O=C(CCNS(=O)(=O)c1ccccc1)OCC(=O)c1ccc[nH]1	1%	15%	1%	0%	i	?
COc1ccccc1N1CCN(C(=O)c2cc3c(=O)n(C)c4ccccc4c3s2)CC1	nt	nt	?	26µM*	i	?
CC(C)n1ncc2c(C(=O)Nc3ccc(S(C)(=O)=O)cc3)cc(C3CC3)nc21	-13%	1%	?	?	i	i
COC(=O)c1cnc(Oc2c(Cl)cc(N)cc2Cl)cc1C(F)(F)F	?	16µM*	?	15µM*	i	i
COCc1c(C(=O)N2CCN(Cc3ccc4c(c3)OCO4)CC2)oc2ccccc12	-2%[9.24 µM]	-1%	?	?	?	i
COc1ccccc1CNC(=O)Nc1nc(C(N)CCc2ccccc2)cs1 (configuration not stated)	?	18µM*	18µM*	18µM*	?	i
COc1cc(OC)cc(-c2cc3nc4c(c(N5CCN(c6ncccn6)CC5)n3n2)CCCC4)c1	12%	0%	?	23µM*	i	i
O=C(CN1N=C(c2ccccc2)CCC1=O)NCCN1CCc2ccccc2C1	-2%	0%	16%	-23%	i	9.2µM*
CCOc1ccc(NC(=S)Nc2cccc3cnccc23)cc1	-5%	-2%	?	?	i	15µM*
CCN(CC)S(=O)(=O)c1ccc(C(=O)Nc2nc3ccc(Cl)cc3s2)cc1	nt	nt	?	?	i	i
COc1ccc(C2=Nn3c(nnc3-c3ccccc3C(F)(F)F)SC2)cc1OC1CCOC1 (configuration not stated)	nt	nt	nt	nt	?	i
COc1ccc2cc(C(=O)C3CCCN(Cc4cnc(C)s4)C3)ccc2c1 (configuration not stated)	?	-26%	23µM*	16µM*	?	9.2µM*
O=C(OCc1cn([C@H]2CN(C(=O)C3CCCCC3)[C@@H](c3ccccc3)C[C@@H]2O)nn1)c1ccccc1	-4%	-7%	?	21µM*	i	i
O=C(COc1ccccc1)N1CCN(c2nnc(-c3ccccc3)c3ccccc23)CC1	?	-23%	13µM*	16µM*	?	4.1µM*
SMILES	HT1080NT lethal	HT1080 IDH1KD tx	TDP1 cell CPT	DT40 TDP1 no CPT	KB-3-1 tox	KB-V1 MDR tox
Cc1ccc(-c2nc(CS(=O)CC(=O)NCCc3ccc(Cl)cc3)c(C)o2)cc1 (configuration not stated)	nt	nt	?	?	i	i
CS(=O)(=O)N(CC(=O)Nc1ccc(Br)cc1F)C1CCCCC1	-4%	-4%	?	9.2µM*	i	i
O=C(NCCn1cc(SCC(=O)N2CCOCC2)c2ccccc21)c1c(F)cccc1F	0%	5%	?	?	i	i
CCN(CC)CCn1c(=S)[nH]c2ccc(Cl)cc2c1=O	?	?	-1%	-19%	i	i
Cc1cc2nc(C(C)(C)C)c(Cc3cccc(F)c3)n2c(C)c1Br	?	?	?	?	i	i
O=C(Nc1c(C(=O)Nc2ccc(F)cc2)oc2ccccc12)c1cc2ccccc2o1	nt	nt	?	18µM*	i	i
O=C1c2ccccc2C(c2nnnn2Cc2ccccc2)N1CCc1ccc(O)cc1 (configuration not stated)	11%	1%	-13%	-23%	i	?
CC(C)(C)OC(=O)NCc1ccc(NC(=O)c2nc[nH]c2C(=O)NCCNC(=O)c2[nH]cnc2C(=O)Nc2ccc(CNC(=O)OC(C)(C)C)cc2)cc1	12µM*	13µM*	15µM*	18µM*	i	i
COC(=O)C1=CN(c2ccc(F)cc2)C=C(C(=O)OC)C1c1cccc([N+](=O)[O-])c1	-2%	-21%	-25%	26µM*	i	i
Cc1cccc(CSc2nc3c(c(-c4cccs4)c2C#N)CN(C)CC3)c1	5%	5%	?	?	i	i
Cc1nc(Nc2ccc3c(c2)OCCO3)c2oc3ccccc3c2n1	-19%	-19%	?	21µM*	i	?
O=C(CSCc1cccc(F)c1)N1CCN(c2ccccc2)CC1	3%	-7%	?	?	i	21µM*
O=c1nc(/C=C/c2ccc(O)c(O)c2)oc2ccccc12	-29%	-29%	-14%	-29%	i	i
O=C1C(Cl)=C(NS(=O)(=O)c2ccc([N+](=O)[O-])cc2)C(=O)c2ccccc21	?	?	10µM*	8.2µM*	?	?
